Measurements published in the supplement of paper PMC9446081.
About 220 (0.56%) of roughly 39,000 compounds showed activity. The sample as a whole holds a higher share of actives than the screen did. Values without a mark were called inactive.

What follows are compounds tested on Escherichia coli K-12 BW25113 (assay: relative growth (OD600 normalised to plate interquartile mean) (fraction); higher = less growth inhibition, active = 0.2 or less). Conditions: 50 µM; LB; incubation time: overnight (16-24 h).
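Also: Wild-type cells incubated without shaking, value is the mean of two biological replicates.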

| Structure (SMILES) | relative growth |
| --- | --- |
| COc1ccc(CN(C)C[C@H]2OCCCC[C@H](C)Oc3ccc(NS(=O)(=O)c4ccc(C)cc4)cc3C(=O)N([C@@H](C)CO)C[C@@H]2C)cc1 | 0.982 |
| C[C@H](CO)N1C[C@H](C)[C@H](CN(C)Cc2ccccc2)Oc2c(NC(=O)Nc3cccc4ccccc34)cccc2C1=O | 1 |
| COc1ccc(NC(=O)N(C)C[C@@H]2OCCCC[C@H](C)Oc3ccc(NS(=O)(=O)c4cccs4)cc3C(=O)N([C@H](C)CO)C[C@H]2C)cc1 | 0.941 |
| COc1ccc(NC(=O)N(C)C[C@H]2Oc3c(NS(=O)(=O)c4cn(C)cn4)cccc3C(=O)N([C@@H](C)CO)C[C@@H]2C)cc1 | 0.995 |
| NC(=O)NN=Cc1ccc([N+](=O)[O-])o1 | 0.0474 (active) |
| CN(C)c1ccc(O)c2c1C[C@H]1C[C@H]3[C@H](N(C)C)C(=O)C(C(N)=O)=C(O)[C@@]3(O)C(=O)[C@H]1C2=O | 0.184 (active) |
| CO/N=C(\C(=O)N[C@@H]1C(=O)N2C(C(=O)O)=C(C[N+]3(C)CCCC3)CS[C@H]12)c1csc(N)n1 | 0.0339 (active) |
| CC=CC1=C(C(=O)O)N2C(=O)C(NC(=O)C(N)c3ccc(O)cc3)C2SC1 (stereo not given) | 1.08 |
| C[C@@H]1CN([C@H](C)CO)C(=O)c2cccc(NC(=O)C3CC3)c2O[C@@H]1CN(C)S(=O)(=O)c1ccccc1 | 1.01 |
| CCc1nc2c(OCC(=O)c3ccc(Cl)cc3Cl)cccn2c1N(C)C(=O)COc1ccccc1 | 1.02 |
| C[C@H]1CN([C@@H](C)CO)C(=O)Cc2cc(NC(=O)NC3CCCCC3)ccc2O[C@H]1CN(C)S(=O)(=O)c1cn(C)cn1 | 0.985 |
| Cc1oc(=O)oc1CN1CCN(c2cc3c(cc2F)c(=O)c(C(=O)O)c2n3C(C)S2)CC1 (stereo not given) | 0.0438 (active) |
| C[C@@H]1CN([C@@H](C)CO)C(=O)Cc2cc(NS(=O)(=O)c3ccc(F)cc3)ccc2O[C@@H]1CN(C)S(C)(=O)=O | 1 |
| C[C@@H]1CCCCO[C@H](CN(C)S(=O)(=O)c2ccc(Cl)cc2)[C@H](C)CN([C@@H](C)CO)C(=O)c2cc(NC(=O)c3ccncc3)ccc2O1 | 0.997 |
| CC(C)NC(=O)N(C)C[C@@H]1Oc2ccc(NC(=O)Cc3ccccc3)cc2CC(=O)N([C@H](C)CO)C[C@H]1C | 0.977 |
| C[C@H]1CN([C@@H](C)CO)C(=O)c2ccccc2-c2ccccc2CO[C@H]1CN(C)S(=O)(=O)c1ccc(C(F)(F)F)cc1 | 1.04 |
| CC(C)NC(=O)Nc1ccc2c(c1)C(=O)N([C@H](C)CO)C[C@H](C)[C@H](CN(C)CC1CCCCC1)OCCCC[C@@H](C)O2 | 0.955 |
| NNC(=O)c1c(O)c2c([nH]c1=O)CCCC2 | 0.95 |
| Nc1nc(/C(=N/O)C(=O)N[C@@H]2C(=O)N3C(C(=O)O)=C(/C=C4\CCN([C@@H]5CCNC5)C4=O)CS[C@H]23)ns1 | 0.0367 (active) |
| C[C@@H]1CN([C@@H](C)CO)C(=O)c2cccc(NC(=O)Nc3ccc(F)cc3)c2O[C@H]1CN(C)S(=O)(=O)c1cn(C)cn1 | 0.984 |
| CON=C(C(=O)NC1C(=O)N2C(C(=O)[O-])=C(CSc3nc(=O)c([O-])nn3C)CSC12)c1csc(N)n1.O.O.O.[Na+].[Na+] (stereo not given) | 0.0494 (active) |
| CC1(C)S[C@@H]2[C@H](NC(=O)[C@H](NC(=O)N3CCNC3=O)c3ccccc3)C(=O)N2[C@H]1C(=O)O | 0.0984 (active) |

| Structure (SMILES) | relative growth |
| --- | --- |
| COC1(NC(=O)C(C(=O)[O-])c2ccc(O)cc2)C(=O)N2C(C(=O)[O-])=C(CSc3nnnn3C)COC21.[Na+].[Na+] (stereo not given) | 0.0483 (active) |
| C[C@@H](O)c1cccc(C(F)(F)F)c1 | 0.986 |
| COc1ccc2c(c1OCc1ccccc1)C[C@@H](C(=O)O)N(C(=O)C(c1ccccc1)c1ccccc1)C2 | 1.02 |
| Cc1noc(C)c1NC(=O)N(C)C[C@H]1Oc2c(NC(=O)C3CC3)cccc2C(=O)N([C@H](C)CO)C[C@@H]1C | 1 |
| O=C(C[C@H]1C=C[C@H](NS(=O)(=O)c2ccccc2F)[C@@H](CO)O1)NCCCN1CCOCC1 | 0.993 |
| C[C@@H]1CN([C@H](C)CO)C(=O)c2cc(NC(=O)Nc3ccc(F)cc3)ccc2O[C@@H]1CN(C)S(=O)(=O)c1cn(C)cn1 | 1.01 |
| CCC(CC)c1ccc(O)cc1 | 0.994 |
| CNC[C@H]1Oc2cc(C#CCN(C)C)ccc2S(=O)(=O)N([C@H](C)CO)C[C@@H]1C | 1.02 |
| CCCCCOc1ccc(-c2ccc(-c3ccc(C(=O)N[C@H]4C[C@@H](O)[C@@H](O)NC(=O)[C@@H]5[C@@H](O)[C@@H](C)CN5C(=O)[C@H]([C@@H](C)O)NC(=O)[C@H]([C@H](O)[C@@H](O)c5ccc(O)cc5)NC(=O)[C@@H]5C[C@@H](O)CN5C(=O)[C@H]([C@@H](C)O)NC4=O)cc3)cc2)cc1 | 1.12 |
| O=C(CN1CCOCC1)N/N=C/c1ccc([N+](=O)[O-])o1 | 0.801 |
| Clc1nc(-c2ccccn2)nc2scc(-c3ccccc3)c12 | 0.979 |
| CCCCCCCCCC(=O)N[C@@H](Cc1c[nH]c2ccccc12)C(=O)N[C@H](CC(N)=O)C(=O)N[C@@H](CC(=O)O)C(=O)N[C@@H]1C(=O)NCC(=O)N[C@@H](CCCN)C(=O)N[C@@H](CC(=O)O)C(=O)N[C@H](C)C(=O)N[C@@H](CC(=O)O)C(=O)NCC(=O)N[C@H](CO)C(=O)N[C@@H]([C@H](C)CC(=O)O)C(=O)N[C@@H](CC(=O)c2ccccc2N)C(=O)O[C@@H]1C | 0.952 |
| O=c1[nH]c(=O)n([C@H]2C[C@H](O)[C@@H](CO)O2)cc1Br | 0.944 |
| COCC#Cc1ccc2c(c1)O[C@H](CN(C)C(=O)C1CCCCC1)[C@H](C)CN([C@H](C)CO)S2(=O)=O | 0.988 |
| O=C(O)P(=O)(O)O | 0.0351 (active) |
| C[C@H]1CCCCO[C@H](CN(C)S(C)(=O)=O)[C@@H](C)CN([C@@H](C)CO)C(=O)c2cc(NC(=O)c3ccncc3)ccc2O1 | 1.01 |
| Cc1ccc(S(=O)(=O)N[C@H]2CC[C@H](CC(=O)N3CCC(Cc4ccccc4)CC3)O[C@H]2CO)cc1 | 1.02 |
| Cc1cc(=O)c(C(=O)N[C@@H](C(=O)N[C@@H]2C(=O)N3C(C(=O)O)=C(CSc4nnnn4C)CS[C@H]23)c2ccc(O)cc2)c[nH]1 | 0.0389 (active) |
| CC1(C)SC2C(NC(=O)C(N)c3ccc(O)cc3)C(=O)N2C1C(=O)O (stereo not given) | 1.1 |
| O=C(NO)c1cn(CC(=O)N2CCC3(CC2)C(=O)NCN3c2ccccc2)nn1 | 0.94 |
| C(=C\c1ccccc1)/CSc1ncnc2c1oc1ccccc12 | 1.02 |
| NC[C@H]1CCN(c2ccc(Oc3ccccc3)cc2)C1 | 0.669 |

| Structure (SMILES) | relative growth |
| --- | --- |
| CC1=C(C(=O)O)N2C(=O)C(NC(=O)C(N)C3=CCC=CC3)C2SC1 (stereo not given) | 1.07 |
| C[C@@H]1CCCCO[C@H](CN(C)S(=O)(=O)c2ccccc2)[C@H](C)CN([C@@H](C)CO)C(=O)c2cc(NC(=O)Nc3ccc(C(F)(F)F)cc3)ccc2O1 | 1 |
| Cc1ccc(S(=O)(=O)Nc2ccc3c(c2)C(=O)N([C@@H](C)CO)C[C@@H](C)[C@H](CN(C)C(=O)CCC(F)(F)F)OCCCC[C@H](C)O3)cc1 | 0.979 |
| Cc1noc(C)c1S(=O)(=O)Nc1ccc2c(c1)CC(=O)N([C@H](C)CO)C[C@@H](C)[C@H](CN(C)C(=O)NC(C)C)O2 | 1.03 |
| C[C@@H]1CN([C@H](C)CO)C(=O)CCCn2nncc2CO[C@H]1CN(C)S(=O)(=O)c1ccc(-c2ccccc2)cc1 | 0.979 |
| CCOC(=O)[C@@H](C)n1ncn2cccc2c1=O | 1.01 |
| CC(=O)N1C[C@@H]2C(=O)N(C)C3(CCN(S(=O)(=O)Cc4ccccc4)CC3)[C@H]2C1 | 0.958 |
| C[C@@H]1CN([C@@H](C)CO)C(=O)c2cc(NC(=O)Nc3ccc(C(F)(F)F)cc3)ccc2O[C@@H]1CN(C)S(=O)(=O)c1ccc(Cl)cc1 | 1.04 |
| Cn1sccc1=O | 0.0369 (active) |
| Cc1noc(C)c1NC(=O)Nc1ccc2c(c1)C(=O)N([C@H](C)CO)C[C@@H](C)[C@H](CN(C)S(=O)(=O)c1cccs1)OCCCC[C@H](C)O2 | 0.988 |
| Cc1noc(C)c1NC(=O)Nc1cccc2c1O[C@@H](CN(C)Cc1ccc(-c3ccccc3)cc1)[C@H](C)CN([C@@H](C)CO)C2=O | 1.01 |
| CC1CCc2cc(F)cc3c(=O)c(C(=O)O)cn1c23 (stereo not given) | 0.0455 (active) |
| C[C@@H]1CCCCO[C@@H](CN(C)C(=O)C2CCCCC2)[C@H](C)CN([C@H](C)CO)C(=O)c2cc(NS(=O)(=O)c3ccccc3)ccc2O1 | 0.989 |
| C[C@@H]1CN([C@@H](C)CO)C(=O)c2cc(NC(=O)C3CCCCC3)ccc2O[C@@H](C)CCCCO[C@H]1CN(C)Cc1ccc(C(=O)O)cc1 | 0.977 |
| Cc1noc(C)c1S(=O)(=O)N(C)C[C@@H]1OCCCC[C@H](C)Oc2ccc(NC(=O)Nc3ccc(F)cc3)cc2C(=O)N([C@H](C)CO)C[C@@H]1C | 1 |
| C[C@H](CO)N1C[C@H](C)[C@@H](CN(C)S(=O)(=O)c2ccccc2)OCCCC[C@H](C)Oc2ccc(NS(=O)(=O)c3cn(C)cn3)cc2C1=O | 0.993 |
| C[C@H](CO)N1C[C@H](C)[C@H](CN(C)S(=O)(=O)c2cccs2)Oc2ncc(-c3cccc(F)c3)cc2C1=O | 0.97 |
| Cl.NC1CCN(c2c(F)cc3c(=O)c(C(=O)O)cn(C4CC4)c3c2Cl)C1 (stereo not given) | 0.0438 (active) |
| Cc1ccc(S(=O)(=O)N(C)C[C@H]2Oc3c(NC(=O)c4ccncc4)cccc3C(=O)N([C@@H](C)CO)C[C@H]2C)cc1 | 1.01 |
| C[C@@H]1CN([C@H](C)CO)C(=O)c2cc(NS(=O)(=O)c3ccc(F)cc3)ccc2O[C@@H](C)CCCCO[C@H]1CN(C)Cc1ccccc1 | 0.999 |
| NC1(CC(=O)O)CCN(Cc2ccccc2)CC1 | 0.999 |
